# Assay outcomes deposited in PubChem BioAssay by National Center for Advancing Translational Sciences (NCATS).
# Pf Dd2 growth – qHTS Primary assay for Inhibitors of Plasmodium falciparum Dd2 growth in vitro; 120,000 compounds, 4.3% hits; P. falciparum Dd2 growth, SYBR Green, 72 h; Potency, µM (titrated, usually from 28.9 µM), usual class: inhibitors; active means well fitted inhibition curve with a large enough effect; further: nearly all actives have a fitted effect of over 65% in size
#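 Readout: SYBR Green fluorescence, 485 nm excitation, 535 nm emission, after ~16 h lysis at 37C. Before that, Dd2-infected red cells (2.5% hematocrit) grew 72 h with compound, 29 uM top final concentration.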
# Hits are given with their value; - = inactive; ! = a repeat was not active; [ ] = dose if it differs, or a comment. Only a selection was taken, and hits are over-represented in it overall.
SMILES,Pf Dd2 growth
O=C(c1ccccc1)N1CCC(Oc2ccccc2)C1 (stereo not drawn),-
O=C(N[C@@H]1CCN(C(=O)c2n[nH]c3ccccc23)C[C@H]1O)c1cccnc1,-
COc1ccc(C(=O)N2CC3CC(C2)[C@H]2CCCC(=O)N2C3)c(C)c1 (stereo partly drawn),-
Cc1ccc(CN2CCC(CNc3nccc(-c4ccccn4)n3)CC2)o1,-
CCOc1ccc(-n2nc3ccc(NC(=O)COc4ccccc4)cc3n2)cc1,-
CC(=O)N1CCc2c(sc3c2c(=O)n(Cc2ccccc2)c(=O)n3Cc2cccc(Cl)c2)C1,10µM
COC(=O)c1ccc2nc(C[C@@H]3C[C@@H](C(C)C)[C@H](CNCc4ccccc4F)C=C3C)[nH]c2c1,4.5µM
CC(C)NC(=O)N(C1CC1)C1CCOC2(CCN(C(=O)NCc3ccccc3)CC2)C1 (stereo not drawn),-
CS(=O)(=O)N(Cc1cccnc1)C1CN(C(=O)Cc2c[nH]c3ccccc23)C1,-
CCn1cc(S(=O)(=O)c2cccc(Cl)c2)c(=O)c2cc(F)c(N3CCC(C)CC3)cc21,-
CCN(Cc1ccccc1)C(=O)c1sc2nc3n(c(=O)c2c1C)CCCC3,-[5.79 µM]
O=C(Nc1ccc2c(N3CCCC3)ncnc2c1)c1cc(F)ccc1Cl,5.01µM
COCCC(=O)N[C@@H]1CN(Cc2cccnc2)C[C@H]1CN(C)C,-
O=C(NC1CCCC1)c1ccc2c(c1)N(Cc1ccccc1F)C(=O)c1ccccc1S2,-
O=C1c2c(nc(COc3ccc(Cl)cc3)n2Cc2ccccc2)NCCN1CC1CCOCC1,-
O=C(c1ccc(Cl)cc1)N1CC2(CCN(C3COC3)C2)Cc2ccccc21 (stereo not drawn),-
CN(Cc1ccsc1)C1CCOc2ccccc21 (stereo not drawn),-
CS(=O)(=O)N1CCC2(CC1)CN(Cc1ccc(O)cc1)Cc1ccccc1O2,-
COCCO[C@H]1C(=O)N(C2CCN(C(=O)c3sc(C)nc3C)CC2)[C@H]1c1ccncc1,-
Cc1ccc(-c2c(C(=O)NCCc3ccc(Cl)cc3)oc(=O)c3ccccc23)cc1,-
N#Cc1ccc(CN2CCC(c3nc4ccncc4[nH]3)C2)cc1 (stereo not drawn),10µM!
CNc1nc2c(c(C(=O)N3CCCC3)n1)CN(C(=O)Cn1nccc1C)CC2,-
COc1cccc(CC(=O)N2CCCn3nc(C)c(-c4ccccc4Oc4ccccc4)c32)c1,13µM
O=C(C1CC1)N(C1CCOCC1)C1CCN(S(=O)(=O)c2ccc(F)c(Cl)c2)CC1,10µM
COC(=O)c1ccccc1NC(=O)Cn1cccc1-c1nc(-c2ccc(OC)c(F)c2)no1,-
SMILES,Pf Dd2 growth
Brc1ccc(-c2ccc(CNCCSc3nnnn3-c3ccccc3)o2)cc1,-
C[C@@H](NC(=O)C[C@@H]1c2nc(-c3cccnc3)sc2C[C@@H]2[C@](C)(CO)[C@H](O)CC[C@]21C)c1ccccc1,-
CCOc1ccccc1CN1CCC2(CCN(C(=O)NC3CCCC3)CC2)Oc2ccccc21,-
COc1ccc(-n2nc(C(=O)NCCCOC(C)C)c3c4ccccc4n(C)c3c2=O)cc1,-
CC(C)C(=O)N1Cc2ccccc2CC2(CCCN(CC3CCOCC3)C2)C1 (stereo not drawn),7.08µM
CCc1nc2c(c(-c3ccc(O)cc3)n1)CN(Cc1ccc(F)cc1)CC2,-
O=C(CC1CCOCC1)N1CCC(Cc2ccccc2)CC1,-
COCCC1(C(=O)O)CCCN(C(=O)c2cc(F)ccc2OC)C1 (stereo not drawn),-
COc1ccc(C2C(C(=O)OC(C)(C)C)=C(C)N=C3SC=C(CC(=O)NCC4CC4)N32)cc1OC (stereo not drawn),-
CCNC(=O)N1CCCC(c2nn(C)c(=O)n2C2CCCC2)C1 (stereo not drawn),-
Cc1cc(C)c(CNC(=O)c2nc(-c3ccc(CO)cc3)cc3c2ccn3C)c(=O)[nH]1,-
C#CCN(C)C(=O)C[C@@H]1CCNC[C@@H]1Cc1cc(COc2ccccc2)on1,10µM
CCN1CCC2(CCC1=O)CN(Cc1cc(C#N)n(CC)c1)CCN2C (stereo not drawn),-
CCN(CC)c1cc(CCC(=O)NCCN2CCCCCC2)ccn1,3.5µM
O=C1[C@@H]2C[C@@H](CN2C(=O)c2ccno2)Oc2ccccc2N1CC1CC1,-
COCC1CN(C(C)=O)CC12CCN(Cc1ccc(F)cc1)CC2 (stereo not drawn),-
CC(C)NC(=O)Nc1ccc2c(c1)N(C)C(=O)c1ccccc1S2,-
C/C(=C\c1ccccc1)CN1CCCCC12Cc1ccccc1CNC2=O (stereo not drawn),-
COc1ccc(-n2c(C)nnc2SCc2nc(-c3ccc(OC)c(OC)c3)no2)cc1,-
CCCN1CCC2(Cc3ccccc3CN(C(C)=O)C2)C1 (stereo not drawn),-
